Hedgehog inh – Sonic Hedgehog pathway inhibition. Shh-LIGHT2 Gli-luciferase reporter, 30 h. inhibition, % (no concentration beside the values). AID 2313. hit rate 2.1% among 22,000;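 active = mean inhibition across valid replicates above about 65%, limit read from the data; inconclusive = mean under the limit, yet half or more replicates past it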;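 also: pathway switched on by Shh-conditioned medium diluted 1 in 25 in low serum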
MITF inhib – MITF inhibition; TRPM1 promoter luciferase, luminescence, 24 h; inhibition, % (concentration not given with the values); hit rate 0.28% among 37,000; AID 2240; in the data active = inhibition above about 85%; inconclusive = no clear call, values can overlap the other calls; inactive = below about 68%;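 also: human melanocyte line stably carrying TRPM1 promoter luciferase reporter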
NOMO-1 viab – STK33 inhibitor candidate reducing NOMO-1 cell viability | NOMO-1 AML viability, CellTiter-Glo luminescence, 72 h | hit rate 7.5% among 37,000 | AID 2330 | inhibition, % (no concentration beside the values); in the data active = inhibition above about 80%; inconclusive = no clear call, values can overlap the other calls
* = called active by the depositor. Only some compounds are listed: those with a hit (about 7.9% of all), similar ones and a draw of the others.

What do the screens show for `CC(C)NC(=O)Nc1ccc2c(c1)C(=O)N([C@H](C)CO)C[C@H](C)[C@@H](CN(C)Cc1ccc(-c3ccccc3)cc1)O2`?
Hedgehog inh: 11; MITF inhib: 7; NOMO-1 viab: 10

What do the screens show for `C=C1C(=O)O[C@@H]2[C@H]3O[C@]3(C)CCC=C(C)CC[C@@H]12`?
Hedgehog inh: 82*; MITF inhib: 93*; NOMO-1 viab: 141*

What do the screens show for `Cc1ccc(-c2nn(CC(=O)Nc3ccc(C)cc3C)c(=O)c3ccccc23)cc1`?
MITF inhib: 12; NOMO-1 viab: 111*

What do the screens show for `CC(C)C(NCCC(O)c1ccc(Br)cc1)C(=O)O` (stereo not given)?
MITF inhib: 9; NOMO-1 viab: -20

Results for C[C@H]1CN([C@@H](C)CO)C(=O)Cc2cc(NS(C)(=O)=O)ccc2O[C@@H]1CN(C)Cc1ccc(Oc2ccccc2)cc1 ?
Hedgehog inh: 17; MITF inhib: -1; NOMO-1 viab: 19

What do the screens show for `C[C@H]1CN([C@@H](C)CO)C(=O)c2cccc(NC(=O)CCCCCC(=O)Nc3ccccc3N)c2O[C@@H]1CN(C)CC1CC1`?
MITF inhib: 41; NOMO-1 viab: 120*

What do the screens show for `COc1ccc(Cl)cc1N(CC(=O)Nc1ccc(Br)cc1F)S(C)(=O)=O`?
MITF inhib: 6; NOMO-1 viab: -15

Results for O=C(O)CC(Cc1ccc(Cl)cc1)C(=O)Nc1ccccc1I (stereo not given) ?
MITF inhib: -16; NOMO-1 viab: 13

How did COc1ccc(S(=O)(=O)N(C)C[C@H]2Oc3ccc(NC(=O)Nc4ccc(C(F)(F)F)cc4)cc3CC(=O)N([C@H](C)CO)C[C@H]2C)cc1 do in these assays?
Hedgehog inh: 41; MITF inhib: 45; NOMO-1 viab: 42

What do the screens show for `CC(C)NC(=O)Nc1ccc2c(c1)C(=O)N([C@H](C)CO)C[C@H](C)[C@@H](CN(C)Cc1ccc(Oc3ccccc3)cc1)O2`?
Hedgehog inh: 1; MITF inhib: 9; NOMO-1 viab: 25

What do the screens show for `Cc1cc(C)cc(N(C(C)C(=O)Nc2cccc(C(F)(F)F)c2)S(C)(=O)=O)c1` (stereo not given)?
MITF inhib: 18; NOMO-1 viab: 19

What do the screens show for `CN(CC(=O)Nc1ccccc1C#N)S(=O)(=O)c1cc(Cl)ccc1Cl`?
MITF inhib: -11; NOMO-1 viab: 7

How did CC(C)(C)c1ccccc1OCC(=O)Nc1cccc2ccccc12 do in these assays?
Hedgehog inh: 20; MITF inhib: 27; NOMO-1 viab: 92*

How did COc1cc(NC(=O)COc2ccc(Cl)cc2C)c(C(=O)O)cc1OC do in these assays?
MITF inhib: -2; NOMO-1 viab: -16

What do the screens show for `O=C(Nc1ccc(Cc2ccc(O)c(NC(=O)c3ccccc3F)c2)cc1O)c1ccccc1F`?
MITF inhib: 26; NOMO-1 viab: 27

How did C[C@@H]1CN([C@@H](C)CO)C(=O)c2cccc(NC(=O)c3nc4ccccc4s3)c2O[C@@H]1CN(C)Cc1ccc(C(=O)Nc2ccccc2N)cc1 do in these assays?
MITF inhib: 18; NOMO-1 viab: 127*

What do the screens show for `CC(=O)O[C@@](C)(C(=O)/C=C/C(C)(C)O)[C@H]1[C@H](O)C[C@@]2(C)[C@@H]3CC=C4[C@@H](C=C(O[C@@H]5O[C@H](CO)[C@@H](O)[C@H](O)[C@H]5O[C@@H]5O[C@@H](C)[C@H](O)[C@@H](O)[C@H]5O)C(=O)C4(C)C)[C@]3(C)C(=O)C[C@]12C`?
Hedgehog inh: -7

What do the screens show for `Cc1ccc(OCC(=O)Nc2ccc3oc(-c4ccccc4C)nc3c2)cc1C`?
MITF inhib: -82; NOMO-1 viab: 0

How did C[C@H](CO)N1C[C@H](C)[C@H](CN(C)Cc2ccc3c(c2)OCO3)Oc2ccc(NS(=O)(=O)c3ccc(Cl)cc3)cc2CC1=O do in these assays?
Hedgehog inh: 48; MITF inhib: 4; NOMO-1 viab: 13

Results for CCn1c(SCC(=O)N2c3ccccc3CCc3ccccc32)nnc1-c1ccco1 ?
MITF inhib: 3; NOMO-1 viab: 2

What do the screens show for `C[C@@H]1CN([C@@H](C)CO)C(=O)c2cc(NC(=O)Nc3ccc(C(F)(F)F)cc3)ccc2O[C@@H]1CN(C)S(=O)(=O)c1ccccc1`?
Hedgehog inh: inconclusive; MITF inhib: 80; NOMO-1 viab: 90*

Results for CC(=O)[C@@]1(O)CC[C@H]2[C@@H]3C[C@H](C)C4=CC(=O)C=C[C@]4(C)[C@@]3(F)[C@@H](O)C[C@@]21C ?
Hedgehog inh: 67*; MITF inhib: -36; NOMO-1 viab: -13

Results for Cc1cc(I)ccc1NC(=O)CN(c1cc(Cl)c(Cl)cc1Cl)S(C)(=O)=O ?
MITF inhib: 1; NOMO-1 viab: 30

How did Oc1ccccc1CNCc1ccccn1 do in these assays?
MITF inhib: -4; NOMO-1 viab: 115*

What do the screens show for `COc1ccc(S(=O)(=O)Nc2ccc3c(c2)C(=O)N([C@@H](C)CO)C[C@H](C)[C@H](CN(C)Cc2ccc(Cl)c(Cl)c2)O3)cc1`?
Hedgehog inh: 20; MITF inhib: 8; NOMO-1 viab: 93*

How did CCOc1c(S(=O)(=O)NCc2ccccn2)ccc(Cl)c1Cl do in these assays?
MITF inhib: 9; NOMO-1 viab: 7

What do the screens show for `COC(=O)c1ccc(NC(=O)CN(c2cc(Cl)c(Cl)cc2Cl)S(C)(=O)=O)cc1`?
MITF inhib: 6; NOMO-1 viab: 61

Results for Cc1noc(C)c1NC(=O)N(C)C[C@H]1Oc2ccc(NC(=O)Nc3ccccc3)cc2CC(=O)N([C@@H](C)CO)C[C@H]1C ?
Hedgehog inh: -37; MITF inhib: -10; NOMO-1 viab: 11

What do the screens show for `CCOC(=O)c1c(NC(=O)c2ccccc2N(C)S(C)(=O)=O)sc2c1CCCC2`?
MITF inhib: -7; NOMO-1 viab: 35

What do the screens show for `CC(C)NC(=O)Nc1cccc2c1O[C@@H](CN(C)Cc1ccc(Cl)c(Cl)c1)[C@H](C)CN([C@H](C)CO)C2=O`?
Hedgehog inh: 23; MITF inhib: 7; NOMO-1 viab: 63

What do the screens show for `Cc1sc2ncnc(SCC(=O)Nc3ccccc3[N+](=O)[O-])c2c1C`?
MITF inhib: 6; NOMO-1 viab: 5

Results for C[C@@H]1CN([C@@H](C)CO)C(=O)c2cc(NS(=O)(=O)c3ccccc3)ccc2O[C@H]1CN(C)S(=O)(=O)c1cccs1 ?
Hedgehog inh: -16; MITF inhib: -10; NOMO-1 viab: -14

What do the screens show for `CN1C(=O)c2ccccc2-n2c(nc3ccccc3c2=O)[C@@]12O[C@H]2c1ccccc1`?
Hedgehog inh: 3; MITF inhib: 0; NOMO-1 viab: 104*

Results for C[C@@H]1CN([C@@H](C)CO)C(=O)c2cc(NC(=O)Nc3cccc4ccccc34)ccc2O[C@@H]1CN(C)Cc1ccc(C(=O)Nc2ccccc2N)cc1 ?
MITF inhib: 8; NOMO-1 viab: 110*

Results for CC(C)NC(=O)Nc1ccc2c(c1)CC(=O)N([C@H](C)CO)C[C@@H](C)[C@@H](CN(C)Cc1ccc(-c3ccccc3)cc1)O2 ?
Hedgehog inh: 9; MITF inhib: 12; NOMO-1 viab: 82*

Results for Cc1ccc(S(=O)(=O)Nc2ccc3c(c2)C(=O)N([C@@H](C)CO)C[C@@H](C)[C@H](CN(C)Cc2ccc(-c4ccccc4)cc2)O3)cc1 ?
Hedgehog inh: 18; MITF inhib: 36; NOMO-1 viab: 123*

Results for COc1ccc(NC(=O)Nc2cccc3c2O[C@@H](CN(C)Cc2ccc(Cl)c(Cl)c2)[C@H](C)CN([C@H](C)CO)C3=O)cc1 ?
Hedgehog inh: -5; MITF inhib: 41; NOMO-1 viab: 102*
